Data reported in PubChem BioAssay (NCI).
Where “and” joins values, the source holds several entries; their conditions need not be identical. Equal values may be shown once. The panel holds about 83,000 compounds, 20% with a hit somewhere; the sample as a whole holds those more often.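 Percent growth is the endpoint: 0 to 100 indicates growth inhibition (40 means 60% inhibition), 0 means no net growth, and negative values indicate cell death.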 Calls of active or inactive are those of the source. The calls were made as follows: active = growth percent below 10; inactive = the rest.

Experiments:
Experiment in all cases: NCI-60 one-dose screen, 48 h (100 = growth as untreated, 0 = no growth, -100 = all killed)
Details in all cases: 10 µM unless noted
SR leukemia = tested on: SR leukemia
RPMI-8226 leukemia = tested on: RPMI-8226 leukemia
OVCAR-8 ovarian = tested on: OVCAR-8 ovarian
OVCAR-5 ovarian = tested on: OVCAR-5 ovarian
OVCAR-4 ovarian = tested on: OVCAR-4 ovarian
IGROV1 ovarian = tested on: IGROV1 ovarian
OVCAR-3 ovarian = tested on: OVCAR-3 ovarian
HS 578T breast = tested on: HS 578T breast
NCI/ADR-RES ovarian = tested on: NCI/ADR-RES ovarian
T-47D breast = tested on: T-47D breast
BT-549 breast = tested on: BT-549 breast
MDA-MB-435 melanoma = tested on: MDA-MB-435 melanoma
SW-620 colon = tested on: SW-620 colon
MCF7 breast = tested on: MCF7 breast
HCT-116 colon = tested on: HCT-116 colon
HCC-2998 colon = tested on: HCC-2998 colon
KM12 colon = tested on: KM12 colon

| Structure (SMILES) | growth (SR leukemia) | growth (RPMI-8226 leukemia) | growth (OVCAR-8 ovarian) | growth (OVCAR-5 ovarian) | growth (OVCAR-4 ovarian) | growth (IGROV1 ovarian) | growth (OVCAR-3 ovarian) | growth (HS 578T breast) | growth (NCI/ADR-RES ovarian) | growth (T-47D breast) | growth (BT-549 breast) | growth (MDA-MB-435 melanoma) | growth (SW-620 colon) | growth (MCF7 breast) | growth (HCT-116 colon) | growth (HCC-2998 colon) | growth (KM12 colon) |
| --- | --- | --- | --- | --- | --- | --- | --- | --- | --- | --- | --- | --- | --- | --- | --- | --- | --- |
| Cc1cc2ccccc2c2cc3ccccc3cc12 | 40.8% (inactive) | 105% (inactive) | 98.9% (inactive) | 86.9% (inactive) | 94.5% (inactive) | 61.8% (inactive) | 100% (inactive) | 95.2% (inactive) | 98.8% (inactive) | 48% (inactive) | 93.7% (inactive) | 100% (inactive) | 90% (inactive) | 33.8% (inactive) | 93.8% (inactive) | 92.5% (inactive) | 82.1% (inactive) |
| CC(=O)Oc1cc(C)c(OC(C)=O)c(C)c1C | 118% (inactive) | 92.1% (inactive) | 99.8% (inactive) | 125% (inactive) | 125% (inactive) | 122% (inactive) | 119% (inactive) | 91.1% (inactive) | 95.2% (inactive) | 82.2% (inactive) | 117% (inactive) | 105% (inactive) | – | 91.3% (inactive) | – | 105% (inactive) | 101% (inactive) |
| COC(=O)C(Cc1cn(C(C)=O)c2ccccc12)P(=O)(OC)OC (stereo not given) | 94.6% (inactive) | 101% (inactive) | 106% (inactive) | 103% (inactive) | 87% (inactive) | – | 106% (inactive) | 94.2% (inactive) | 95.3% (inactive) | 105% (inactive) | 105% (inactive) | 99.5% (inactive) | – | 101% (inactive) | 96.4% (inactive) | 103% (inactive) | 99.2% (inactive) |
| CC1NC(C)c2ccc3ccccc3c2O1 (stereo not given) | 96.8% (inactive) | 97.3% (inactive) | 104% (inactive) | 108% (inactive) | 111% (inactive) | 115% (inactive) | 106% (inactive) | 108% (inactive) | 105% (inactive) | 108% (inactive) | 107% (inactive) | 111% (inactive) | 111% (inactive) | 92% (inactive) | 102% (inactive) | 110% (inactive) | 111% (inactive) |
| Cn1c(-c2ccccc2)cc(=O)cc1-c1ccccc1 | 69.5% (inactive) | 78.9% (inactive) | 80.1% (inactive) | 79.2% (inactive) | 85.6% (inactive) | 88% (inactive) | 122% (inactive) | 105% (inactive) | 82.2% (inactive) | 97.1% (inactive) | 86.8% (inactive) | 116% (inactive) | 51.7% (inactive) | 53.3% (inactive) | 61.6% (inactive) | 127% (inactive) | 98.5% (inactive) |
| CC(C)=NOC(C)C(=O)O (stereo not given) | 92% (inactive) | 111% (inactive) | 90.2% (inactive) | 101% (inactive) | 108% (inactive) | 135% (inactive) | 114% (inactive) | 108% (inactive) | 99.6% (inactive) | 107% (inactive) | 98% (inactive) | 97.2% (inactive) | 103% (inactive) | 97% (inactive) | 95.7% (inactive) | 100% (inactive) | 114% (inactive) |
| Cc1cc2nc3ccc(=[N+](C)C)cc-3sc2cc1N | -4.11% (active) | -10.3% (active) and -38.2% (active) | 4.72% (active) and 7.29% (active) | -57.5% (active) and -0.424% (active) | 8.09% (active) | -55.6% (active) and 10.3% (inactive) | -15.2% (active) and -44% (active) | 41.1% (inactive) and -0.376% (active) | 1.81% (active) and 2.67% (active) | -25.1% (active) and 1.21% (active) | 48.9% (inactive) and 50.4% (inactive) | -68.9% (active) and -41.4% (active) | -19.7% (active) and -9.28% (active) | -3.34% (active) and -28.7% (active) | -22.8% (active) and 4.49% (active) | 18.8% (inactive) | 5.96% (active) and -2.21% (active) |
